In paper PMC7862700, “An all-to-all approach to the identification of sequence-specific readers for epigenetic DNA modifications on cytosine” one finds binding signal data, which are given here for one sequence.

What all share (assay): DAPPL (digital affinity profiling via proximity ligation, sequencing); 10 mM Tris-HCl pH 7.5, 50 mM NaCl, 1 mM DTT, 4% glycerol, room temperature, 30 min; GST-TFs on glutathione beads, 16-mer random dsDNA library, 0.1% formaldehyde crosslink after washing; high values mean tight binding
The target of experiment [1] is T1, FEV (Homo sapiens, UniProt Q99581 1-238).
T1 sequence: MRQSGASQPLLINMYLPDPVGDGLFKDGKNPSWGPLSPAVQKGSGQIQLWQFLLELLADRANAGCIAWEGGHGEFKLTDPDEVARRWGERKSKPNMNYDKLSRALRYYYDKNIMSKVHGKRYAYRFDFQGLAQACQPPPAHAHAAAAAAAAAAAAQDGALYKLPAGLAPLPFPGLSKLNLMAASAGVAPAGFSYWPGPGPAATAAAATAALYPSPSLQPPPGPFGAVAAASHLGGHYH
The note with it: protein: recombinant; tags: N-terminal GST; dsDNA, one strand shown. In a few lines:
(§1)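 Pools of DNA-barcoded human transcription factors, expressed in yeast as GST fusions on glutathione beads and combined with a tag-only sample, were incubated with 200 nmole of a 16-mer random double-stranded DNA library. Incubation took 30 min at room temperature in Tris/NaCl/DTT/glycerol buffer and was followed by washing, 0.1% formaldehyde crosslinking, proximity ligation (BsaI/T4 ligase, 1 h, 37 °C), PCR amplification and sequencing on an Illumina NextSeq500. Binding signal is the ratio of a hexamer's read frequency for a factor to its frequency for the tag-only sample.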

Experiment [2] has as its target ETV5 (Homo sapiens, UniProt P41161 1-510). As to conditions: protein: recombinant; tags: N-terminal GST; dsDNA, one strand shown. In a few lines: as §1
Experiment [3] deals with HSF1 (Homo sapiens, UniProt Q00613 1-529). As to conditions: protein: recombinant; tags: N-terminal GST; chain copies: 3; dsDNA, one strand shown. In a few lines: as §1
The target of experiment [4] is T2, SPIC (Homo sapiens, UniProt Q8N5J4 1-248).
T2 sequence: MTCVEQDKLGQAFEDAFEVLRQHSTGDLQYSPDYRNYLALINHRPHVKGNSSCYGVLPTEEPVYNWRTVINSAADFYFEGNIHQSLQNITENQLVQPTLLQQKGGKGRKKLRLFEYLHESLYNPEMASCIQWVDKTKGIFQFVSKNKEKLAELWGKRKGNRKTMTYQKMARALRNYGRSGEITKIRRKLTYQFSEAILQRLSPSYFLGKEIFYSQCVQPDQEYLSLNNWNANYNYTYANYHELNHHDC
As to conditions: protein: recombinant; tags: N-terminal GST; dsDNA, one strand shown. In a few lines: as §1

Experiment [5] deals with ELF4 (Homo sapiens, UniProt Q99607 1-663). The note with it: protein: recombinant; tags: N-terminal GST; dsDNA, one strand shown. The essentials:
as §1

The target of experiment [6] is T3, ELK4 (Homo sapiens, UniProt P28324-2 1-405).
T3 sequence: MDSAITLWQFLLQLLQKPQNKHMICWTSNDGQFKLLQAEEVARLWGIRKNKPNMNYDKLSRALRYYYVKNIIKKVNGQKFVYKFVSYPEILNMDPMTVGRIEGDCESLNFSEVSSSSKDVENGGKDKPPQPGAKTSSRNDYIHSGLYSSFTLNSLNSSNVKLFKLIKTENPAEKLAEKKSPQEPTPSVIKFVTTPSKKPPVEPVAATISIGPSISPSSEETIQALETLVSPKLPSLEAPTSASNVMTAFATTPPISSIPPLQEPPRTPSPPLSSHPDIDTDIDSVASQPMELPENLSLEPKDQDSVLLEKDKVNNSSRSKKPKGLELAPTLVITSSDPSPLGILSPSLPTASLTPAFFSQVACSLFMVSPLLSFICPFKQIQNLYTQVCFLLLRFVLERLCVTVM
As to conditions: protein: recombinant; tags: N-terminal GST; dsDNA, one strand shown. The essentials:
as §1

Experiment [7] addresses T4, ETV2 (Homo sapiens, UniProt O00321 1-342).
T4 sequence: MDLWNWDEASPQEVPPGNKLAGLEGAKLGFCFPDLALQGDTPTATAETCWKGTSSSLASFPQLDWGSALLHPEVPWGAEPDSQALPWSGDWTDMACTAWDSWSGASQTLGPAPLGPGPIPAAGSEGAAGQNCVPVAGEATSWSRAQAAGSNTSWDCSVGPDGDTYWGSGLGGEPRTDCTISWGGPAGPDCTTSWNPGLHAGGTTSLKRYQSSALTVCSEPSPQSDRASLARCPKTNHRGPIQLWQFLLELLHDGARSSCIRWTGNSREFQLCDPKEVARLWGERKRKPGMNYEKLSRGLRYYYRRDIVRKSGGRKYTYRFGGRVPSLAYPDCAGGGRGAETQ
As to conditions: protein: recombinant; tags: N-terminal GST; dsDNA, one strand shown. The essentials:
as §1

Experiment [8] has as its target T5, ELF3 (Homo sapiens, UniProt P78545 1-371).
T5 sequence: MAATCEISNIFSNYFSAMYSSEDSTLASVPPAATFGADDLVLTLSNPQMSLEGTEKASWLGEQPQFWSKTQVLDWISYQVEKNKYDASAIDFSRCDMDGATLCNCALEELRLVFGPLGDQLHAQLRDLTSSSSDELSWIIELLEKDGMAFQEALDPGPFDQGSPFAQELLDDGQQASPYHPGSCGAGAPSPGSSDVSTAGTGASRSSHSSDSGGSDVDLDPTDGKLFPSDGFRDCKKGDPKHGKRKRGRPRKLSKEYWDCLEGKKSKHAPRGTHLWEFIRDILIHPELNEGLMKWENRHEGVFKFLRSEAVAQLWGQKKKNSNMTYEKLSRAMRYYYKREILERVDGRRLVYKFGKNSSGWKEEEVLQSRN
The note with it: protein: recombinant; tags: N-terminal GST; dsDNA, one strand shown. The essentials: as §1

In experiment [9] the target is CRX (Homo sapiens, UniProt O43186 1-299). The note with it: protein: recombinant; tags: N-terminal GST; dsDNA, one strand shown. The essentials: as §1
The target in experiment [10] is ETV1 (Homo sapiens, UniProt P50549 1-477). As to conditions: protein: recombinant; tags: N-terminal GST; dsDNA, one strand shown. The essentials: as §1
The target in experiment [11] is T6, ERF (Homo sapiens, UniProt P50548 1-548).
T6 sequence: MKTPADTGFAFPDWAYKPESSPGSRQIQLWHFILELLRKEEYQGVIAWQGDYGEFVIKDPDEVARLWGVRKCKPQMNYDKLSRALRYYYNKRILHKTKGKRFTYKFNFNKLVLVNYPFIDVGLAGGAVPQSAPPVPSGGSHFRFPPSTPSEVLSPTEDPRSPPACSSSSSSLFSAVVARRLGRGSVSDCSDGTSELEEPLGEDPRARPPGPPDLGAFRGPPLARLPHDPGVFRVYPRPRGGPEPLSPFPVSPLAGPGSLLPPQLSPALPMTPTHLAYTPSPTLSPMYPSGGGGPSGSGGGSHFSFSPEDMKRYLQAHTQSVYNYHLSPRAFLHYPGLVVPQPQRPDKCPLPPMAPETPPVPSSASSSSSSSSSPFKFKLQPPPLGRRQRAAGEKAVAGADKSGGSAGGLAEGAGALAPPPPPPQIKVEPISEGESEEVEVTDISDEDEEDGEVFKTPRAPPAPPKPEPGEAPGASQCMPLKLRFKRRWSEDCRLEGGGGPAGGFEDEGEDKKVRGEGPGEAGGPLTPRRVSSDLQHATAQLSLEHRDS
The note with it: protein: recombinant; tags: N-terminal GST; dsDNA, one strand shown. In a few lines:
as §1

The target in experiment [12] is T7, ETV3L (Homo sapiens, UniProt Q6ZN32 1-361).
T7 sequence: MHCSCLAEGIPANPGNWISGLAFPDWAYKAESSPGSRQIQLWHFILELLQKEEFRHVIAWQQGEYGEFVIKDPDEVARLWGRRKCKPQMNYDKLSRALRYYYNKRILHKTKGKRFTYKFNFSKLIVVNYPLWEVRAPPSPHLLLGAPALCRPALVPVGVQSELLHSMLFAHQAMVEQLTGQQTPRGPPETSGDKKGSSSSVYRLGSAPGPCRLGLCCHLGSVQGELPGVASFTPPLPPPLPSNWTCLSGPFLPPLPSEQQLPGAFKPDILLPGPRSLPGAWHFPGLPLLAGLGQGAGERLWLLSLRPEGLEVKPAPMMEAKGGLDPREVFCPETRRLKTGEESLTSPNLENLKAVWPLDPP
As to conditions: protein: recombinant; tags: N-terminal GST; dsDNA, one strand shown. The essentials: as §1

For experiment [13], the target named is T8, ETS2 (Homo sapiens, UniProt P15036 1-469).
T8 sequence: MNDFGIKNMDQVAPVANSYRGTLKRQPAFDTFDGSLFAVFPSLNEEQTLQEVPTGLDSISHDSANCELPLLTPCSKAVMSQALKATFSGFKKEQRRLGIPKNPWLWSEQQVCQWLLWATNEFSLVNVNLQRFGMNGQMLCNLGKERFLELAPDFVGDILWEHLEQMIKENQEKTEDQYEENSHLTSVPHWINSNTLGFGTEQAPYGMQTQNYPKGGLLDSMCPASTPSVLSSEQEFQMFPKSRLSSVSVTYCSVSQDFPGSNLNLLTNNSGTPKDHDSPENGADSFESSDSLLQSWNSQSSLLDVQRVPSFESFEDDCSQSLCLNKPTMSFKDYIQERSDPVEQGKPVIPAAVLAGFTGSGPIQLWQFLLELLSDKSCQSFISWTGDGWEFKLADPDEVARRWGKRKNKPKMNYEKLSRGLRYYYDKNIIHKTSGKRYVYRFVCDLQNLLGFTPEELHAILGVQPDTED
The note with it: protein: recombinant; tags: N-terminal GST; dsDNA, one strand shown. In a few lines:
as §1

The target of experiment [14] is T9, SPDEF (Homo sapiens, UniProt O95238 1-335).
T9 sequence: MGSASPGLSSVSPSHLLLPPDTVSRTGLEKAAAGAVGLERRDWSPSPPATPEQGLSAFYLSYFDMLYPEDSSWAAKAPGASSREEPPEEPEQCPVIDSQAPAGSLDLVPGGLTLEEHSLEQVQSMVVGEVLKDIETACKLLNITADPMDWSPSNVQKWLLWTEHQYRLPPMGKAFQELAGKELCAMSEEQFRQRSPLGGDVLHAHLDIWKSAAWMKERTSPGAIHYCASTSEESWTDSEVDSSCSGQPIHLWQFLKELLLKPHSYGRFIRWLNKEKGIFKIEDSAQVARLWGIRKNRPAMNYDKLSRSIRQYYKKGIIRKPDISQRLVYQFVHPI
As to conditions: protein: recombinant; tags: N-terminal GST; dsDNA, one strand shown. In a few lines:
as §1

Experiment [15] has as its target T10, ETV7 (Homo sapiens, UniProt Q9Y603 1-341).
T10 sequence: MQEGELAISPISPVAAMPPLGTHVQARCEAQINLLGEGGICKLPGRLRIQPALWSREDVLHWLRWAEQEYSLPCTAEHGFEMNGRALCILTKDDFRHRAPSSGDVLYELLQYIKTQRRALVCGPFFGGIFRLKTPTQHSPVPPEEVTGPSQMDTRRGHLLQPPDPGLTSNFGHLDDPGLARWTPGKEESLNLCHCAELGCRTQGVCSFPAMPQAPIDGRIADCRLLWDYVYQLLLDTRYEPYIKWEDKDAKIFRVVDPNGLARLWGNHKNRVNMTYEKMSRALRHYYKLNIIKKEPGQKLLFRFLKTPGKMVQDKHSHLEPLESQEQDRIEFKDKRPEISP
As to conditions: protein: recombinant; tags: N-terminal GST; dsDNA, one strand shown. The essentials:
as §1

The target in experiment [16] is T11, ELF5 (Homo sapiens, UniProt Q9UKW6-2 1-255).
T11 sequence: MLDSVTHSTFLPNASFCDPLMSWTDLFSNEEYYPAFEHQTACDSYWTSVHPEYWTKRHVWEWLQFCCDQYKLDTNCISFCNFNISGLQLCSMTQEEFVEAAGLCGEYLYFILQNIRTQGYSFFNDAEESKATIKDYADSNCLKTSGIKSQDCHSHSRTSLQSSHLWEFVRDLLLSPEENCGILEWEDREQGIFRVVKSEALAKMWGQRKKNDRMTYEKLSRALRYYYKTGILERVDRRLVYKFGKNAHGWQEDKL
The note with it: protein: recombinant; tags: N-terminal GST; dsDNA, one strand shown. The essentials: as §1

For experiment [17], the target named is T12, ETV3 (Homo sapiens, UniProt P41162-2 1-143).
T12 sequence: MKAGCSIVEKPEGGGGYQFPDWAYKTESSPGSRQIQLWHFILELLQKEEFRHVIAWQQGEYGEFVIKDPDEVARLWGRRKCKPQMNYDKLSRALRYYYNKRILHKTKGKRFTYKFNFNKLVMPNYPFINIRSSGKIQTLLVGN
As to conditions: protein: recombinant; tags: N-terminal GST; dsDNA, one strand shown. The essentials: as §1

Experiment [18] addresses ETV6 (Homo sapiens, UniProt P41212 1-452). The note with it: protein: recombinant; tags: N-terminal GST; dsDNA, one strand shown. The essentials: as §1

Sequence of HSF1 (Q00613 whole entry): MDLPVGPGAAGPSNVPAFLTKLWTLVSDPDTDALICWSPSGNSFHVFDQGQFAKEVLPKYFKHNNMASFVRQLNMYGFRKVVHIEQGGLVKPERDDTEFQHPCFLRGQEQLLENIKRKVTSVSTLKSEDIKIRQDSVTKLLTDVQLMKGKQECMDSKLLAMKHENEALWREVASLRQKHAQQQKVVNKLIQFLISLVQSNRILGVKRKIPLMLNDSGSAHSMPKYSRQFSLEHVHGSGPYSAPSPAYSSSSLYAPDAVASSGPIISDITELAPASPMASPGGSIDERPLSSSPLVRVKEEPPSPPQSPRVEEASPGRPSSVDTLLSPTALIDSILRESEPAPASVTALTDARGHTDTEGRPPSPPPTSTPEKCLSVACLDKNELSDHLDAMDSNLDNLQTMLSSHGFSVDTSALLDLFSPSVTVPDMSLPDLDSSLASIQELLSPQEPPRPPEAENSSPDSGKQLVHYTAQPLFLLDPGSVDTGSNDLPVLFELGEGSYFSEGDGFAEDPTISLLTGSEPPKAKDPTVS
Sequence of ELF4 (Q99607 whole entry): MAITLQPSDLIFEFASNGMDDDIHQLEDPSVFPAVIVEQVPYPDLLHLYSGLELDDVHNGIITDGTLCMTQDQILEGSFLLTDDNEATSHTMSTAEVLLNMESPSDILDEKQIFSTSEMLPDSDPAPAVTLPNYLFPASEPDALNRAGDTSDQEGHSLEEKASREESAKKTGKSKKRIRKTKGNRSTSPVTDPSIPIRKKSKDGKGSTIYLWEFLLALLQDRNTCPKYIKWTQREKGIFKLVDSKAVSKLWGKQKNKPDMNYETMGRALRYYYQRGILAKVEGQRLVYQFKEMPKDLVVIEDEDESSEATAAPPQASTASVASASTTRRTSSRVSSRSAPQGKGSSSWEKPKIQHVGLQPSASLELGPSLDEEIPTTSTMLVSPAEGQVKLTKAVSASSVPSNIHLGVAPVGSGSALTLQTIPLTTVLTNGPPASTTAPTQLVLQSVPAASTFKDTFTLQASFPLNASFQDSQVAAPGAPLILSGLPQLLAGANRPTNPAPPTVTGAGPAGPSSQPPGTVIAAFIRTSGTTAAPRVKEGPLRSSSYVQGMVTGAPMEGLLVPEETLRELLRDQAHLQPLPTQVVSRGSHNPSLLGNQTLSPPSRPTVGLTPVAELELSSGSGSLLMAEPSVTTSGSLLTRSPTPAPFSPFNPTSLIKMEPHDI
Sequence of ETV1 (P50549 whole entry): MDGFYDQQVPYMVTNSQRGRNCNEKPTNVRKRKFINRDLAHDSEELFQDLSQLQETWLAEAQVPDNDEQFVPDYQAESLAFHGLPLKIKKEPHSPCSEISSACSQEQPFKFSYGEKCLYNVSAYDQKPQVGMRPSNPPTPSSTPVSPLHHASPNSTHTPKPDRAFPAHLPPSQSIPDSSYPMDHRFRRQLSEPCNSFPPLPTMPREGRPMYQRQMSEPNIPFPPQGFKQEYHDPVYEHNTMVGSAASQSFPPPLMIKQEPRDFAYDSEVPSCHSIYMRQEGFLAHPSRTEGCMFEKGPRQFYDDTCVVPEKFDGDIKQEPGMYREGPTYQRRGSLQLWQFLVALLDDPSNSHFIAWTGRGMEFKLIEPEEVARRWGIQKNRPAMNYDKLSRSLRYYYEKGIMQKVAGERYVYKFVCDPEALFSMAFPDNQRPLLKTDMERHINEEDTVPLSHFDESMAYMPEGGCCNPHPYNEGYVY
Sequence of CRX (O43186 whole entry): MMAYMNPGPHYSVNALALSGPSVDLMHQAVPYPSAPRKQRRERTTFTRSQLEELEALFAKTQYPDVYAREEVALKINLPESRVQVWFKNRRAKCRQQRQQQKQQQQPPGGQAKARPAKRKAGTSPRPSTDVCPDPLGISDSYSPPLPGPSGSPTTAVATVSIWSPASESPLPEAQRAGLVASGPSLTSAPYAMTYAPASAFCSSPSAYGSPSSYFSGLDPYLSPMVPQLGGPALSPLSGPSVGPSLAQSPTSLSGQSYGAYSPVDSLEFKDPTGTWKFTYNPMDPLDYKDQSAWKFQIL
Sequence of ETV5 (P41161 whole entry): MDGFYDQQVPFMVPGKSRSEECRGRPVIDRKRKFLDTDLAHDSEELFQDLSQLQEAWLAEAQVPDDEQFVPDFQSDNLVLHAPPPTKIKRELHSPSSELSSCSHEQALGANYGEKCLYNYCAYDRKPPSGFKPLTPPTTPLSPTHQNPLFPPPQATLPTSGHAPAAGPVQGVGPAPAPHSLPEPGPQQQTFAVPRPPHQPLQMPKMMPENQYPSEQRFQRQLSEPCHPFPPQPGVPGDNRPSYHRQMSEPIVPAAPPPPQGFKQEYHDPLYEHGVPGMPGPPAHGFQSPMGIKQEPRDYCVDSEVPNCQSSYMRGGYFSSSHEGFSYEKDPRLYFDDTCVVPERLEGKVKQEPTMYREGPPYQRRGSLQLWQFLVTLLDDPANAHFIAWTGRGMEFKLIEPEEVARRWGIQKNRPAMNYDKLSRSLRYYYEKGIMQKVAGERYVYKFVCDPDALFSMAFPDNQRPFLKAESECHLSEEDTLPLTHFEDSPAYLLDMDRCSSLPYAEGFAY
Sequence of ETV6 (P41212 whole entry): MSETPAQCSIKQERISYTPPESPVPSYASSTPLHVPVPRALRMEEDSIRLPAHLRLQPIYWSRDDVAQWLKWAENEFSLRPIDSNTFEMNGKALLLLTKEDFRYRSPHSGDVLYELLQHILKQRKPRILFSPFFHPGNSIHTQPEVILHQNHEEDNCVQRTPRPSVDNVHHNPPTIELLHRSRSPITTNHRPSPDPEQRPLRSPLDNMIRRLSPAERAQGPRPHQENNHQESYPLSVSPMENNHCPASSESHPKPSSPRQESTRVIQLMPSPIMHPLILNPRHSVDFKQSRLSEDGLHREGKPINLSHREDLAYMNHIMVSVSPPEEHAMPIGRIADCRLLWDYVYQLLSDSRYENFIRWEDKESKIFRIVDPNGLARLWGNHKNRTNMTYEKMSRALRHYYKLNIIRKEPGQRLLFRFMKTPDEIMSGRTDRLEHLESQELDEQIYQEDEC

Consider CTTGAT, for which the binding signal in [1] was 1.38 fold enrichment (6-mer frequency, TF over GST control); in experiment [2], 1.43 fold enrichment (6-mer frequency, TF over GST control); in experiment [3], 1.44 fold enrichment (6-mer frequency, TF over GST control); in experiment [4] it was 1.41 fold enrichment (6-mer frequency, TF over GST control); in experiment [5], 1.43 fold enrichment (6-mer frequency, TF over GST control); in [6], 1.43 fold enrichment (6-mer frequency, TF over GST control). Also, the binding signal was 1.43 fold enrichment (6-mer frequency, TF over GST control) in experiment [7]; 1.38 fold enrichment (6-mer frequency, TF over GST control) in [8]; 1.57 fold enrichment (6-mer frequency, TF over GST control) in [9]; 1.29 fold enrichment (6-mer frequency, TF over GST control) in [10]; 1.47 fold enrichment (6-mer frequency, TF over GST control) in experiment [11]; 1.42 fold enrichment (6-mer frequency, TF over GST control) in experiment [12]. Also, the binding signal is 1.35 fold enrichment (6-mer frequency, TF over GST control) in experiment [13]; 1.34 fold enrichment (6-mer frequency, TF over GST control) in [14]; 1.28 fold enrichment (6-mer frequency, TF over GST control) in [15]; 1.39 fold enrichment (6-mer frequency, TF over GST control) in experiment [16]; 1.35 fold enrichment (6-mer frequency, TF over GST control) in [17]; 1.24 fold enrichment (6-mer frequency, TF over GST control) in experiment [18].
